{"source": "the supplement of paper PMC4466140", "experiment_in_all_cases": "SPOT peptide array binding signal intensity (averaged, normalized) (arbitrary units (background-subtracted, floor 0; scale differs between SH3 domains)); higher = stronger binding of the SH3 domain to the peptide", "key": {"AgAbp1": {"target": "AgAbp1", "procedure,_shortened": "(§1)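 Detection of bound protein relied on anti-GST antibody, an HRP anti-mouse secondary and luminol, with imaging and quantification in Genespotter. The bound protein was GST-fused SH3 domains from four yeast species, incubated at 10 μg/ml overnight at 4°C in TBS-based blocking buffer on cellulose membranes carrying synthetic 15-mer peptides with cysteines replaced by serines. Binding signal is normalized, background-subtracted spot intensity averaged over replicates, in arbitrary units that differ between domains.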"}, "AgBbc1": {"target": "AgBbc1", "procedure,_shortened": "as §1"}, "AgBem1-D1": {"target": "AgBem1-D1", "procedure,_shortened": "as §1"}, "AgBzz1-D1": {"target": "AgBzz1-D1", "procedure,_shortened": "as §1"}, "AgBzz1-D2": {"target": "AgBzz1-D2", "procedure,_shortened": "as §1"}, "AgCyk3": {"target": "AgCyk3", "procedure,_shortened": "as §1"}, "AgFus1": {"target": "AgFus1", "procedure,_shortened": "as §1"}, "AgHof1": {"target": "AgHof1", "procedure,_shortened": "as §1"}, "AgHse1": {"target": "AgHse1", "procedure,_shortened": "as §1"}, "AgLsb1": {"target": "AgLsb1", "procedure,_shortened": "as §1"}, "AgLsb4": {"target": "AgLsb4", "procedure,_shortened": "as §1"}, "AgMyo5": {"target": "AgMyo5", "procedure,_shortened": "as §1"}, "AgNbp2": {"target": "AgNbp2", "procedure,_shortened": "as §1"}, "AgRvs167": {"target": "AgRvs167", "procedure,_shortened": "as §1"}, "AgSho1": {"target": "AgSho1", "procedure,_shortened": "as §1"}, "AgSla1-D1-D2": {"target": "AgSla1-D1-D2", "procedure,_shortened": "as §1"}, "AgSla1-D3": {"target": "AgSla1-D3", "procedure,_shortened": "as §1"}, "CaAbp1-D1": {"target": "CaAbp1-D1", "procedure,_shortened": "as §1"}, "CaAbp1-D2": {"target": "CaAbp1-D2", "procedure,_shortened": "as §1"}, "CaBbc1": {"target": "CaBbc1", "procedure,_shortened": "as §1"}, "CaBem1-D1": {"target": "CaBem1-D1", "procedure,_shortened": "as §1"}, "CaBzz1-D1": {"target": "CaBzz1-D1", "procedure,_shortened": "as §1"}, "CaBzz1-D2": {"target": "CaBzz1-D2", "procedure,_shortened": "as §1"}, "CaCyk3": {"target": "CaCyk3", "procedure,_shortened": "as §1"}, "CaFus1": {"target": "CaFus1", "procedure,_shortened": "as §1"}, "CaHof1": {"target": "CaHof1", "procedure,_shortened": "as §1"}, "CaHse1": {"target": "CaHse1", "procedure,_shortened": "as §1"}, "CaLsb1": {"target": "CaLsb1", "procedure,_shortened": "as §1"}, "CaLsb4": {"target": "CaLsb4", "procedure,_shortened": "as §1"}, "CaMyo5": {"target": "CaMyo5", "procedure,_shortened": "as §1"}, "CaNbp2": {"target": "CaNbp2", "procedure,_shortened": "as §1"}, "CaRvs167": {"target": "CaRvs167", "procedure,_shortened": "as §1"}, "CaRvs167-3": {"target": "CaRvs167-3", "procedure,_shortened": "as §1"}, "CaSho1": {"target": "CaSho1", "procedure,_shortened": "as §1"}, "CaSla1-D1-D2": {"target": "CaSla1-D1-D2", "procedure,_shortened": "as §1"}, "CaSla1-D3": {"target": "CaSla1-D3", "procedure,_shortened": "as §1"}, "ScAbp1": {"target": "ScAbp1", "procedure,_shortened": "as §1"}, "ScBbc1": {"target": "ScBbc1", "procedure,_shortened": "as §1"}, "ScBem1-D1": {"target": "ScBem1-D1", "procedure,_shortened": "as §1"}, "ScBzz1-D1": {"target": "ScBzz1-D1", "procedure,_shortened": "as §1"}, "ScBzz1-D2": {"target": "ScBzz1-D2", "procedure,_shortened": "as §1"}, "ScCyk3": {"target": "ScCyk3", "procedure,_shortened": "as §1"}, "ScFus1": {"target": "ScFus1", "procedure,_shortened": "as §1"}, "ScHof1": {"target": "ScHof1", "procedure,_shortened": "as §1"}, "ScHse1": {"target": "ScHse1", "procedure,_shortened": "as §1"}, "ScLsb1": {"target": "ScLsb1", "procedure,_shortened": "as §1"}, "ScLsb2": {"target": "ScLsb2", "procedure,_shortened": "as §1"}, "ScLsb3": {"target": "ScLsb3", "procedure,_shortened": "as §1"}, "ScLsb4": {"target": "ScLsb4", "procedure,_shortened": "as §1"}, "ScMyo3": {"target": "ScMyo3", "procedure,_shortened": "as §1"}, "ScMyo5": {"target": "ScMyo5", "procedure,_shortened": "as §1"}, "ScNbp2": {"target": "ScNbp2", "procedure,_shortened": "as §1"}, "ScPex13": {"target": "ScPex13", "procedure,_shortened": "as §1"}, "ScRvs167": {"target": "ScRvs167", "procedure,_shortened": "as §1"}, "ScSho1": {"target": "ScSho1", "procedure,_shortened": "as §1"}, "ScSla1-D1-D2": {"target": "ScSla1-D1-D2", "procedure,_shortened": "as §1"}, "ScSla1-D3": {"target": "ScSla1-D3", "procedure,_shortened": "as §1"}, "SpAbp1-D1": {"target": "SpAbp1-D1", "procedure,_shortened": "as §1"}, "SpBbc1": {"target": "SpBbc1", "procedure,_shortened": "as §1"}, "SpBzz1-D1": {"target": "SpBzz1-D1", "procedure,_shortened": "as §1"}}, "data": [{"binder": "DDEDVPPQLPTRTKS", "values": [{"measurement": "SPOT peptide array binding signal intensity", "setting": "AgAbp1", "result": "≤ 0"}, {"measurement": "SPOT peptide array binding signal intensity", "setting": "AgBbc1", "result": 14.5}, {"measurement": "SPOT peptide array binding signal intensity", "setting": "AgBem1-D1", "result": 1}, {"measurement": "SPOT peptide array binding signal intensity", "setting": "AgBzz1-D1", "result": 28}, {"measurement": "SPOT peptide array binding signal intensity", "setting": "AgBzz1-D2", "result": 11.5}, {"measurement": "SPOT peptide array binding signal intensity", "setting": "AgCyk3", "result": "≤ 0"}, {"measurement": "SPOT peptide array binding signal intensity", "setting": "AgFus1", "result": 6.5}, {"measurement": "SPOT peptide array binding signal intensity", "setting": "AgHof1", "result": 28}, {"measurement": "SPOT peptide array binding signal intensity", "setting": "AgHse1", "result": 17}, {"measurement": "SPOT peptide array binding signal intensity", "setting": "AgLsb1", "result": 14}, {"measurement": "SPOT peptide array binding signal intensity", "setting": "AgLsb4", "result": 6150}, {"measurement": "SPOT peptide array binding signal intensity", "setting": "AgMyo5", "result": 1.75}, {"measurement": "SPOT peptide array binding signal intensity", "setting": "AgNbp2", "result": "≤ 0"}, {"measurement": "SPOT peptide array binding signal intensity", "setting": "AgRvs167", "result": 53.2}, {"measurement": "SPOT peptide array binding signal intensity", "setting": "AgSho1", "result": 10}, {"measurement": "SPOT peptide array binding signal intensity", "setting": "AgSla1-D1-D2", "result": "≤ 0"}, {"measurement": "SPOT peptide array binding signal intensity", "setting": "AgSla1-D3", "result": "≤ 0"}, {"measurement": "SPOT peptide array binding signal intensity", "setting": "CaAbp1-D1", "result": "≤ 0"}, {"measurement": "SPOT peptide array binding signal intensity", "setting": "CaAbp1-D2", "result": "≤ 0"}, {"measurement": "SPOT peptide array binding signal intensity", "setting": "CaBbc1", "result": 45}, {"measurement": "SPOT peptide array binding signal intensity", "setting": "CaBem1-D1", "result": 9.5}, {"measurement": "SPOT peptide array binding signal intensity", "setting": "CaBzz1-D1", "result": "≤ 0"}, {"measurement": "SPOT peptide array binding signal intensity", "setting": "CaBzz1-D2", "result": "≤ 0"}, {"measurement": "SPOT peptide array binding signal intensity", "setting": "CaCyk3", "result": 3}, {"measurement": "SPOT peptide array binding signal intensity", "setting": "CaFus1", "result": 78}, {"measurement": "SPOT peptide array binding signal intensity", "setting": "CaHof1", "result": 7.5}, {"measurement": "SPOT peptide array binding signal intensity", "setting": "CaHse1", "result": 27}, {"measurement": "SPOT peptide array binding signal intensity", "setting": "CaLsb1", "result": 6.5}, {"measurement": "SPOT peptide array binding signal intensity", "setting": "CaLsb4", "result": 6780}, {"measurement": "SPOT peptide array binding signal intensity", "setting": "CaMyo5", "result": 2}, {"measurement": "SPOT peptide array binding signal intensity", "setting": "CaNbp2", "result": "≤ 0"}, {"measurement": "SPOT peptide array binding signal intensity", "setting": "CaRvs167", "result": 1080}, {"measurement": "SPOT peptide array binding signal intensity", "setting": "CaRvs167-3", "result": 3.5}, {"measurement": "SPOT peptide array binding signal intensity", "setting": "CaSho1", "result": "≤ 0"}, {"measurement": "SPOT peptide array binding signal intensity", "setting": "CaSla1-D1-D2", "result": "≤ 0"}, {"measurement": "SPOT peptide array binding signal intensity", "setting": "CaSla1-D3", "result": "≤ 0"}, {"measurement": "SPOT peptide array binding signal intensity", "setting": "ScAbp1", "result": "≤ 0"}, {"measurement": "SPOT peptide array binding signal intensity", "setting": "ScBbc1", "result": 0.5}, {"measurement": "SPOT peptide array binding signal intensity", "setting": "ScBem1-D1", "result": "≤ 0"}, {"measurement": "SPOT peptide array binding signal intensity", "setting": "ScBzz1-D1", "result": 6}, {"measurement": "SPOT peptide array binding signal intensity", "setting": "ScBzz1-D2", "result": 22}, {"measurement": "SPOT peptide array binding signal intensity", "setting": "ScCyk3", "result": 1}, {"measurement": "SPOT peptide array binding signal intensity", "setting": "ScFus1", "result": 6}, {"measurement": "SPOT peptide array binding signal intensity", "setting": "ScHof1", "result": 16.5}, {"measurement": "SPOT peptide array binding signal intensity", "setting": "ScHse1", "result": 23.5}, {"measurement": "SPOT peptide array binding signal intensity", "setting": "ScLsb1", "result": 576}, {"measurement": "SPOT peptide array binding signal intensity", "setting": "ScLsb2", "result": "≤ 0"}, {"measurement": "SPOT peptide array binding signal intensity", "setting": "ScLsb3", "result": 9300}, {"measurement": "SPOT peptide array binding signal intensity", "setting": "ScLsb4", "result": 3020}, {"measurement": "SPOT peptide array binding signal intensity", "setting": "ScMyo3", "result": "≤ 0"}, {"measurement": "SPOT peptide array binding signal intensity", "setting": "ScMyo5", "result": "≤ 0"}, {"measurement": "SPOT peptide array binding signal intensity", "setting": "ScNbp2", "result": "≤ 0"}, {"measurement": "SPOT peptide array binding signal intensity", "setting": "ScPex13", "result": 1570}, {"measurement": "SPOT peptide array binding signal intensity", "setting": "ScRvs167", "result": 1980}, {"measurement": "SPOT peptide array binding signal intensity", "setting": "ScSho1", "result": 6}, {"measurement": "SPOT peptide array binding signal intensity", "setting": "ScSla1-D1-D2", "result": 1}, {"measurement": "SPOT peptide array binding signal intensity", "setting": "ScSla1-D3", "result": 0.5}, {"measurement": "SPOT peptide array binding signal intensity", "setting": "SpAbp1-D1", "result": "≤ 0"}, {"measurement": "SPOT peptide array binding signal intensity", "setting": "SpBbc1", "result": 3.75}, {"measurement": "SPOT peptide array binding signal intensity", "setting": "SpBzz1-D1", "result": 0.5}]}]}
